Assay outcomes as filed in PubChem.
Rows were chosen to be rich in hits. Some 4.2% of all compounds tested hit in one or more screens of this group.
Mtb betalactam = beta-lactam sensitization of Mtb H37Rv, H37Rv. 330,000 compounds, 0.27% hits. M. tuberculosis H37Rv growth with meropenem, percent inhibition. inhibition, % at 25 µM; call rule not given here;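 further: growth measured after seven days incubation then overnight dye step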
FBA Mtb inh = Mtb FBA enzyme inhibitors, primary screen, biochemical, fluorescence, strain H37Rv | Fructose-bisphosphate aldolase (Mycobacterium tuberculosis (strain ATCC 25618 / H37Rv)), … | purified M. tuberculosis FBA, fluorescence read-out | inhibition, % at 1 µM | 360,000 compounds, 2.3% hits
Target sequence (P9WQA3 whole entry, looked up): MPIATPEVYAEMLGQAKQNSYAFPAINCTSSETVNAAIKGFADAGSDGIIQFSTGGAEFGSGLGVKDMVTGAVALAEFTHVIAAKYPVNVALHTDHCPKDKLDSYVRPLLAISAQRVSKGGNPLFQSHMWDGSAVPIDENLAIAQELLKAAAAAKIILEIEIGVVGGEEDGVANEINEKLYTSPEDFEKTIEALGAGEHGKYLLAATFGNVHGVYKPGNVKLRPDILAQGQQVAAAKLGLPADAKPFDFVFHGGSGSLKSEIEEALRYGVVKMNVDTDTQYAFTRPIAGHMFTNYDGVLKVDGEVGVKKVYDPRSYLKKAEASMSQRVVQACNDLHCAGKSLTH
RecA intein inh = Mtb RecA intein splicing inhibitors, primary screen, biochemical, fluorescence, HTS; inhibition, % (test concentration not listed); cell-free RecA intein splicing; Protein RecA (Mycobacterium tuberculosis (strain ATCC 25618 / H37Rv)), P9WHJ3; 290,000 compounds, 0.75% hits; in the data active means inhibition above about 30%
GDH-TPI counter-1 = GDH-TPI coupling enzyme inhibitors, primary screen, artefact control for M. tuberculosis FBA inhibitor project, biochemical, absorbance, full deck | GDH-TPI coupled enzyme counterscreen, NADH absorbance | inhibition, % at 4.8 µM | 360,000 compounds, 1.2% hits | AID 588335, 2011; in the data active means inhibition above about 30%
CCHF vOTU inh = CCHFV vOTU protease inhibitors, primary screen, biochemical, Pep-AMC substrate, fluorescence; inhibition, % at 11.5 µM; Crimean-Congo hemorrhagic fever virus L polyprotein viral ovarian tumor (vOTU) protease …; 370,000 compounds, 0.55% hits; in the data active means inhibition above about 30%
Mtb FBA inh conf = M. tuberculosis aldolase blockers, biochemical, fluorescence, strain H37Rv, confirmation | shares compounds with FBA Mtb inh | purified M. tuberculosis FBA, fluorescence read-out | inhibition, % at 1 µM | 5,600 compounds, 78% hits | AID 651616, 2012
GDH-TPI counter-2 = GDH-TPI coupling enzyme inhibitors, artefact control for M. tuberculosis FBA inhibitor project, biochemical, fluorescence, high throughput; shares compounds with FBA Mtb inh; GDH-TPI coupled enzyme counterscreen; inhibition, % at 1 µM; 5,600 compounds, 81% hits; AID 652141, 2013; in the data active means inhibition above about 10%
GDH-TPI DR = GDH-TPI coupling enzyme inhibitors, dose response, artefact control for M. tuberculosis FBA inhibitor project, biochemical, fluorescence, IC50. AID 652145, 2013. GDH-TPI coupled enzyme assay, artifact counterscreen. IC50, µM. shares compounds with FBA Mtb inh. 170 compounds, 79% hits; call rule not given here
Of the large screens only hits and unclear results are named; the others gave an inactive call (follow-up assays come after a bar, where shown). Unless noted, no stated cut-off is given here; in the data, active means inhibition above about 27%; inactive means the rest.

COc1ccccc1NC(=O)OCCCN1CCC2(CCC(C)CC2)C1=O (stereo not given)	none (no result: Mtb betalactam, FBA Mtb inh, RecA intein inh, GDH-TPI counter-1)
CNC(=S)N/N=C/c1c(Cl)cccc1Cl	none
CCOC(=O)c1c(C)n(-c2ccc(F)cc2)c2ccc(O)cc12	FBA Mtb inh 35 (no result: CCHF vOTU inh) | Mtb FBA inh conf 44 | GDH-TPI counter-2 24
CCCn1c2ccccc2c2nnc(SCC(=O)OCC)nc21	FBA Mtb inh 52 (no result: Mtb betalactam) | Mtb FBA inh conf 38 | GDH-TPI counter-2 64
CCCN1C(=O)c2[nH]nc(-c3ccccc3)c2C1c1ccc(C)cc1 (stereo not given)	none (no result: Mtb betalactam, FBA Mtb inh, RecA intein inh, GDH-TPI counter-1)
COc1ccc(C2CC(c3cccs3)=NN2C(=O)CCC(=O)O)cc1 (stereo not given)	none
O=C(CSc1nc2ccccc2o1)c1cc2ccccc2oc1=O	FBA Mtb inh 55 (no result: RecA intein inh) | Mtb FBA inh conf inactive | GDH-TPI counter-2 inactive | GDH-TPI DR inactive
COC(=O)c1sc2ccccc2c1C(=O)OC	none (no result: Mtb betalactam)
CCOc1ccc2oc(C(=O)OCC(=O)N3CCCC(C)C3)c(C)c2c1 (stereo not given)	FBA Mtb inh 49 (no result: RecA intein inh) | Mtb FBA inh conf 95 | GDH-TPI counter-2 78
COc1cc2oc3ccc(C#Cc4ccccn4)cc3c(=O)c2cc1OC	FBA Mtb inh 67 | Mtb FBA inh conf inactive | GDH-TPI counter-2 inactive
O=C(Nc1cccc(F)c1)OCCCN1CCC2(CCC(c3ccccc3)CC2)C1 (stereo not given)	none (no result: Mtb betalactam, FBA Mtb inh, RecA intein inh, GDH-TPI counter-1)
CCc1c(C2(O)CCCCC2)[nH]c2cnccc12	FBA Mtb inh 77.9 (no result: RecA intein inh) | Mtb FBA inh conf active | GDH-TPI counter-2 170.4
COc1ccc2[nH]c3c(N4CCc5ccccc5C4)ncnc3c2c1	FBA Mtb inh 40 | Mtb FBA inh conf inactive | GDH-TPI counter-2 inactive
Cc1ccc(NC(=O)CC2(CC(=O)O)CCCC2)cc1	none
O=C(NCCc1c[nH]c2ccccc12)OCc1cn(Cc2ccccc2F)nn1	none (no result: Mtb betalactam, FBA Mtb inh, RecA intein inh, GDH-TPI counter-1)
COC(=O)[C@]12C[C@H](CC(=O)NCc3ccccc3)C(=O)N(Cc3ccc(Cl)cc3Cl)C1=C[C@H](C(C)(C)C)O[C@@H]2C	none (no result: Mtb betalactam, FBA Mtb inh, RecA intein inh, GDH-TPI counter-1)
COc1ccc(CCNC(=O)c2ccc3c(c2)N(Cc2ccccc2)CCS3)cc1OC	FBA Mtb inh 64.2 | Mtb FBA inh conf 100.2 | GDH-TPI counter-2 82.9
COC(=O)Cc1c(C)c2ccc(OCC(=O)c3ccc(OC)c(OC)c3)cc2oc1=O	none (no result: FBA Mtb inh, GDH-TPI counter-1)
CN(CCNC(=O)c1c[nH]c2c1ccc1ccccc12)CCNC(=O)c1c[nH]c2c1ccc1ccccc12	FBA Mtb inh 30 (no result: Mtb betalactam, RecA intein inh) | Mtb FBA inh conf 193 | GDH-TPI counter-2 173
COC(=O)[C@]12C[C@H](CC(=O)NCCC(C)C)C(=O)N(Cc3ccco3)C1=C[C@H](COCc1ccccc1)O[C@@H]2C	none (no result: Mtb betalactam, FBA Mtb inh, RecA intein inh, GDH-TPI counter-1)
Cc1c(Br)c(C(=O)NCc2cc3cc(Cl)ccc3[nH]2)nn1C	FBA Mtb inh 66.3 | Mtb FBA inh conf 85.4 | GDH-TPI counter-2 83.7
CCCCOc1ccc(C(=O)n2ccc3ccc(-c4ccc5ccn(Cc6cccc(C(=O)OC)c6)c5c4)cc32)cc1	none (no result: Mtb betalactam, FBA Mtb inh, RecA intein inh, GDH-TPI counter-1)
CCN(CC)Cc1c(O)ccc2c(=O)c(Oc3ccccc3OC)coc12	FBA Mtb inh 71 | Mtb FBA inh conf active | GDH-TPI counter-2 active
COc1cccc(-c2nnc(SCC(=O)OC(C)C)n2-c2ccc(Cl)cc2)c1	none (no result: Mtb betalactam, FBA Mtb inh, RecA intein inh, GDH-TPI counter-1)
CC(=O)Nc1ccc(C(=O)N/N=C/c2cc(Br)cc(Br)c2O)cc1	none
C/C(=N\NC(=S)NC(C)C)c1ccccc1	none
O=C(CN1C(=O)C2C3C=CC(C3)C2C1=O)Nc1ccc(F)cc1 (stereo not given)	none
Cc1ccccc1NC(=O)CCS(=O)(=O)c1ccccc1	none (no result: Mtb betalactam, FBA Mtb inh, RecA intein inh, GDH-TPI counter-1)
C/C(N)=C(/C#N)C(=O)COC(=O)c1cccc2ccccc12	FBA Mtb inh 28 (no result: RecA intein inh) | Mtb FBA inh conf 73 | GDH-TPI counter-2 55
COc1cccc(NC(=O)C2CCCN2C(=O)NCc2ccccc2)c1 (stereo not given)	none (no result: Mtb betalactam, FBA Mtb inh, RecA intein inh, GDH-TPI counter-1)
CCOc1cc(-c2c(C#N)c(N)nc3c2CCc2ccccc2-3)ccc1O	none
N#Cc1ccc2nc(-c3ccc(CN4CCC(c5nc6ccccc6[nH]5)CC4)cc3)c(-c3ccccc3)nc2c1	none (no result: Mtb betalactam, FBA Mtb inh, RecA intein inh, GDH-TPI counter-1)
COc1ccc(-n2c(SCC(=O)Nc3cccc4ccccc34)nnc2-c2ccco2)cc1	none (no result: Mtb betalactam, FBA Mtb inh, RecA intein inh, GDH-TPI counter-1)
CCCn1c2ccccc2c2nnc(SCC(=O)OC)nc21	none
Cc1ccc(C2N=C(N)Nc3nc(=O)c4ccccc4n32)cc1 (stereo not given)	FBA Mtb inh 76 | Mtb FBA inh conf inactive | GDH-TPI counter-2 inactive
O=C(NN=C1CCCC1)c1cc(Cl)cc(Cl)c1O	FBA Mtb inh 41 | Mtb FBA inh conf 70 | GDH-TPI counter-2 61
Cn1c(=O)c2nc(-c3ccccc3)oc2c2ccccc21	FBA Mtb inh 99 (no result: RecA intein inh) | Mtb FBA inh conf 91 | GDH-TPI counter-2 60
Cc1ccc(Cn2cc(CN3[C@H](c4ccccc4)COc4cc(Br)ccc4S3(=O)=O)nn2)cc1	none (no result: Mtb betalactam, FBA Mtb inh, RecA intein inh, GDH-TPI counter-1)
Fc1cccc(-c2cc3nc(-c4ccccc4)cc(N4CCC5(CC4)OCCO5)n3n2)c1	FBA Mtb inh 53 | Mtb FBA inh conf inactive | GDH-TPI counter-2 inactive
COC(=O)C[C@@H]1CC[C@@H]2[C@@H](COc3ccc(NC(=O)Nc4cccc(Cl)c4)cc3C(=O)N2C)O1	none (no result: Mtb betalactam, FBA Mtb inh, RecA intein inh, GDH-TPI counter-1)
CNC(=O)c1cc2c(ccc3ccccc32)o1	FBA Mtb inh 51 | Mtb FBA inh conf 127 | GDH-TPI counter-2 102
O=C(CN1C(=O)c2ccccc2C1=O)NC1CCS(=O)(=O)C1 (stereo not given)	none (no result: Mtb betalactam, RecA intein inh)
COCCNC(=O)/C(C#N)=C/c1c(N2CCN(C)CC2)nc2c(C)cccn2c1=O	FBA Mtb inh 81 | Mtb FBA inh conf 96 | GDH-TPI counter-2 84
COc1ccc(-c2ccc3nnc(SCC(N)=O)n3n2)cc1	FBA Mtb inh 29 | Mtb FBA inh conf 85 | GDH-TPI counter-2 60
Cc1nc2ccc(NC(=O)c3cc(F)cc(F)c3)cc2c(=O)[nH]1	none (no result: Mtb betalactam, FBA Mtb inh, RecA intein inh, GDH-TPI counter-1)
COC(=O)Nc1nnc(-c2ccccc2OC)s1	FBA Mtb inh 67 | Mtb FBA inh conf inactive | GDH-TPI counter-2 inactive | GDH-TPI DR 3.2
COc1ccc(NS(=O)(=O)c2ccc(S(=O)(=O)N3CCOCC3)cc2)cc1	FBA Mtb inh 45 | Mtb FBA inh conf 149 | GDH-TPI counter-2 102
[O-][n+]1nc2ccccc2c2ccccc21	FBA Mtb inh 37 (no result: Mtb betalactam, RecA intein inh) | Mtb FBA inh conf 88 | GDH-TPI counter-2 78
Cc1ccc(NC2=C([N+](=O)[O-])CS(=O)(=O)C2)cc1	none
